This is an account of results in PubChem BioAssay (EPA / NIEHS).

Broadly, the AC50 is the concentration giving half of the maximal activity seen.

Holding throughout (conditions): mRNA level, 48 h; actives raise or lower the signal
Read-out in experiment [1]: Early growth response protein 1 (EGR1) transcription factor, EGR1 (gene 1958)
In words: LTEA_HepaRG_EGR1: Life Technologies and Expression Analysis (LTEA) Assay for Early growth response protein 1 (EGR1) transcription factor using HepaRG (AID 2283490). An outline of the steps:
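Differentiated human HepaRG cells in serum-free induction medium were exposed in duplicate for 48 h to eight concentrations (top 100 uM, half-log steps) in 0.5% DMSO. EGR1 mRNA was quantified by qRT-PCR, normalized to ACTB, GAPDH and POLR2A, and fitted bidirectionally versus DMSO.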

Read-out in experiment [2]: Ezrin (EZR), EZR (gene 7430)
Put plainly: LTEA_HepaRG_EZR: Life Technologies and Expression Analysis (LTEA) Assay for Ezrin (EZR) using HepaRG (AID 2283491). An outline of the steps:
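Read-out is EZR transcript level by qRT-PCR, normalized to three housekeeping genes and fitted bidirectionally against the DMSO control. Human HepaRG cells received test chemicals for 48 h at eight half-log concentrations up to 100 uM in 0.5% DMSO.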

Read-out in experiment [3]: Cytochrome P450 3A7 (Homo sapiens) (UniProt P24462)
In words: LTEA_HepaRG_CYP3A7: Life Technologies and Expression Analysis (LTEA) Assay for CYP3A7 using HepaRG (AID 2283492). An outline of the steps:
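Human HepaRG liver cells, 48 h post-plating, switched to serum-free induction medium and exposed in duplicate for 48 h. Dosing: 100 uM top, half-log dilutions, 8 points, 0.5% DMSO vehicle. Read-out: CYP3A7 mRNA, gain or loss fitted against DMSO baseline.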

Read-out in a further experiment: CYP3A5 (gene 1577)
Put plainly: LTEA_HepaRG_CYP3A5: Life Technologies and Expression Analysis (LTEA) Assay for CYP3A5 using HepaRG (AID 2283493). An outline of the steps: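 HepaRG plated 48 h, switched to serum-free induction medium, chemicals added 48 h (max 100 uM, half-log, 0.5% DMSO). RNA isolated; CYP3A5 by TaqMan qRT-PCR. Gain/loss vs DMSO.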

Read-out in experiment [4]: Fatty Acid-Binding Protein 1 (FABP1), FABP1 (gene 2168)
Put plainly: LTEA_HepaRG_FABP1: Life Technologies and Expression Analysis (LTEA) Assay for Fatty Acid-Binding Protein 1 (FABP1) using HepaRG (AID 2283494). An outline of the steps:
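Differentiated human HepaRG cells were exposed in duplicate for 48 h in serum-free induction medium to 8-point half-log concentration series topping at 100 uM in 0.5% DMSO. FABP1 mRNA measured by TaqMan qRT-PCR, normalized to ACTB/GAPDH/POLR2A; bidirectional fit versus DMSO.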

Read-out in experiment [5]: Cytochrome P450 4A22 (Homo sapiens) (UniProt Q5TCH4)
Put plainly: LTEA_HepaRG_CYP4A22: Life Technologies and Expression Analysis (LTEA) Assay for Cytochrome P450 4A22 (CYP4A22) using HepaRG (AID 2283495). An outline of the steps: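 Readout is CYP4A22 transcript induction or loss, quantified by qRT-PCR and normalized to ACTB, GAPDH and POLR2A. Human HepaRG cells receive test chemicals for 48 h at eight half-log concentrations from 100 uM in 0.5% DMSO.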

Read-out in experiment [6]: Cytochrome P450 7A1 (Homo sapiens) (UniProt P22680)
Put plainly: LTEA_HepaRG_CYP7A1: Life Technologies and Expression Analysis (LTEA) Assay for Cytochrome P450 7A1 (CYP7A1) using HepaRG (AID 2283496). An outline of the steps:
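HepaRG cells plated 48 h, then switched to serum-free induction medium and exposed in duplicate for 48 h to 8-point half-log series from 100 uM in 0.5% DMSO. CYP7A1 mRNA by qRT-PCR (TaqMan), normalized to ACTB/GAPDH/POLR2A; bidirectional fit versus DMSO.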

Read-out in experiment [7]: Glutathione S-Transferase (GSTA2), GSTA2 (gene 2939)
In words: LTEA_HepaRG_GSTA2: Life Technologies and Expression Analysis (LTEA) Assay for Glutathione S-Transferase (GSTA2) using HepaRG (AID 2283497). An outline of the steps:
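Human HepaRG cells, plated 48 h, then exposed in serum-free induction medium for 48 h to eight half-log concentrations up to 100 uM in 0.5% DMSO, duplicate. GSTA2 mRNA by qRT-PCR, normalized to ACTB/GAPDH/POLR2A; bidirectional fit versus DMSO.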

Read-out in experiment [8]: Glutamate-cysteine ligase catalytic (GCLC), GCLC (gene 2729)
In words: LTEA_HepaRG_GCLC: Life Technologies and Expression Analysis (LTEA) Assay for Glutamate-cysteine ligase catalytic (GCLC) using HepaRG (AID 2283498). An outline of the steps:
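Differentiated human HepaRG cells, plated 48 h then switched to serum-free induction medium, were exposed in duplicate for 48 h to 8 half-log concentrations topping at 100 uM in 0.5% DMSO. GCLC mRNA was quantified by qRT-PCR against ACTB, GAPDH and POLR2A.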

Read-out in experiment [9]: growth arrest and DNA damage 45 (GADD45G), GADD45G (gene 10912)
Put plainly: LTEA_HepaRG_GADD45G: Life Technologies and Expression Analysis (LTEA) Assay for growth arrest and DNA damage 45 (GADD45G) using HepaRG (AID 2283499). An outline of the steps: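 Gain or loss of GADD45G mRNA, quantified by TaqMan qRT-PCR against three housekeeping genes, is fitted in both directions relative to 0.5% DMSO. Human HepaRG cultures receive test chemical for 48 h at up to 100 uM.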

Read-out in experiment [10]: Glutamate-cysteine ligase regulatory (GCLM), GCLM (gene 2730)
In words: LTEA_HepaRG_GCLM: Life Technologies and Expression Analysis (LTEA) Assay for Glutamate-cysteine ligase regulatory (GCLM) using HepaRG (AID 2283500). An outline of the steps:
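Cells were plated, cultured 48 h, switched to serum-free induction medium, then dosed in duplicate for 48 h at eight half-log concentrations up to 100 uM. RNA was then profiled by qRT-PCR; gain or loss versus DMSO was fitted.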

Read-out in experiment [11]: Glutathione S-transferase M3 (GSTM3), GSTM3 (gene 2947)
In words: LTEA_HepaRG_GSTM3: Life Technologies and Expression Analysis (LTEA) Assay for Glutathione S-transferase M3 (GSTM3) using HepaRG (AID 2283501). An outline of the steps:
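HepaRG, plated 48 h, then serum-free induction medium; test chemical 48 h, duplicate; 100 uM top, half-log x8, 0.5% DMSO. Read-out: GSTM3 mRNA (TaqMan qRT-PCR, Fluidigm array). Bidirectional fit vs DMSO.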

Read-out in experiment [12]: Hypoxia-inducible factor 1-alpha (Homo sapiens) (UniProt Q16665)
Put plainly: LTEA_HepaRG_HIF1A: Life Technologies and Expression Analysis (LTEA) Assay for Hypoxia-inducible factor 1 (HIF1A) Trancription factor using HepaRG (AID 2283503). An outline of the steps: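 Differentiated HepaRG cells in serum-free induction medium exposed 48 h, in duplicate, to 8-point half-log series from 100 uM in 0.5% DMSO. HIF1A mRNA measured by TaqMan qRT-PCR, normalized to ACTB/GAPDH/POLR2A, fitted bidirectionally versus DMSO.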

Read-out in experiment [13]: 3-Hydroxy-3-Methylglutaryl-CoA Synthase 2 (HMGCS2), HMGCS2 (gene 3158)
In words: LTEA_HepaRG_HMGCS2: Life Technologies and Expression Analysis (LTEA) Assay for 3-Hydroxy-3-Methylglutaryl-CoA Synthase 2 (HMGCS2) using HepaRG (AID 2283504). An outline of the steps: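 HepaRG, plated 48 h then switched to serum-free induction media; cmpd 8-pt, max 100 uM, 1/2-log, 0.5% DMSO, n=2, 48 h. HMGCS2 mRNA by Fluidigm TaqMan qRT-PCR, ACTB/GAPDH/POLR2A norm; bidirectional fit vs DMSO.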

Read-out in the next experiment: HGF (gene 3082)
Put plainly: LTEA_HepaRG_HGF: Life Technologies and Expression Analysis (LTEA) Assay for Hepatocyte Growth Facto (HGF) using HepaRG (AID 2283505). An outline of the steps:
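Read-out is HGF transcript level by qRT-PCR, normalized to three housekeeping genes, fitted bidirectionally against 0.5% DMSO vehicle. Human HepaRG cells received test chemicals for 48 h at up to 100 uM.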

Read-out in experiment [14]: Insulin Like Growth Factor 1 (IGF1), IGF1 (gene 3479)
In words: LTEA_HepaRG_IGF1: Life Technologies and Expression Analysis (LTEA) Assay for Insulin Like Growth Factor 1 (IGF1) using HepaRG (AID 2283506). An outline of the steps:
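HepaRG, plated 48 h, then switched to serum-free induction media; test chemical 8-pt half-log from 100 uM (0.5% DMSO), duplicate, 48 h. Lysis in RLT, TaqMan qRT-PCR, norm. ACTB/GAPDH/POLR2A. Bidirectional fit vs DMSO.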

Read-out in experiment [15]: Intercellular Adhesion Molecule 1 (ICAM1), ICAM1 (gene 3383)
Put plainly: LTEA_HepaRG_ICAM1: Life Technologies and Expression Analysis (LTEA) Assay for Intercellular Adhesion Molecule 1 (ICAM1) using HepaRG (AID 2283507). An outline of the steps:
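Readout is qRT-PCR mRNA level, normalized to three housekeeping genes and fitted bidirectionally against 0.5% DMSO vehicle. Human HepaRG cultures received compound for 48 h, top concentration 100 uM with half-log dilutions.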

Read-out in experiment [16]: Insulin-like growth factor-binding protein 1 (IGFBP1), IGFBP1 (gene 3484)
Put plainly: LTEA_HepaRG_IGFBP1: Life Technologies and Expression Analysis (LTEA) Assay for Insulin-like growth factor-binding protein 1 (IGFBP1) using HepaRG (AID 2283508). An outline of the steps:
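Thawed HepaRG cells are plated for 48 h, switched to serum-free induction medium, then dosed in duplicate for another 48 h (100 uM top, half-log steps). Lysates in RLT go to qRT-PCR, and gain or loss of signal is fitted relative to vehicle.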

Read-out in experiment [17]: Interleukin 6 (IL6), IL6 (gene 3569)
Put plainly: LTEA_HepaRG_IL6: Life Technologies and Expression Analysis (LTEA) Assay for Interleukin 6 (IL6) using HepaRG (AID 2283509). An outline of the steps: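 Differentiated human HepaRG cells, plated 48 h then switched to serum-free induction medium, were exposed in duplicate for 48 h to eight half-log concentrations up to 100 uM in 0.5% DMSO. IL6 mRNA measured by qRT-PCR, normalized to ACTB/GAPDH/POLR2A.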

Read-out in experiment [18]: Heat shock 70 kDa protein 1 (HSPA1A), gene 3303
In words: LTEA_HepaRG_HSPA1A: Life Technologies and Expression Analysis (LTEA) Assay for Heat shock 70 kDa protein 1 (HSPA1A) using HepaRG (AID 2283502). An outline of the steps:
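Readout is HSPA1A transcript level by microfluidic qRT-PCR, normalized to three housekeeping genes and analysed for gain or loss of signal relative to 0.5% DMSO. Human HepaRG cultures received test chemicals for 48 h at up to 100 uM.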

The source made the active and inactive calls. The calls were made as follows: active = hit-call score of the fitted dose curve at least 0.9, where 1 is the maximum; inactive = score below 0.9.

Sequence of Cytochrome P450 3A7 (Homo sapiens) (P24462 whole entry, looked up): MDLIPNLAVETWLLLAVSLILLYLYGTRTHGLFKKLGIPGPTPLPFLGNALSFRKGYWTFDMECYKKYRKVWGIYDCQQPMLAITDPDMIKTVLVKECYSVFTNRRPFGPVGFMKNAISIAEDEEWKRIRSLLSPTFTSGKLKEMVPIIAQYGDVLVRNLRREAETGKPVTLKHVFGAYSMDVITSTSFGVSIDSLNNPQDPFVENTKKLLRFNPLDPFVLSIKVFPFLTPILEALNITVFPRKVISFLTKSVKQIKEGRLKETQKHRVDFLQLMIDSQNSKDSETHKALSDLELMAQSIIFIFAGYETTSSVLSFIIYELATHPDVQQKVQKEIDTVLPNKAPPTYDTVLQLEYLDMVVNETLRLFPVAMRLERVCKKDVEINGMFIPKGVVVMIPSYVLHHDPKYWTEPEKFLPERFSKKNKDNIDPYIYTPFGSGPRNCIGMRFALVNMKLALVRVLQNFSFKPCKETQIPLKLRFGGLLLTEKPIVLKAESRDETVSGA
Sequence of Hypoxia-inducible factor 1-alpha (Homo sapiens) (Q16665 whole entry, looked up): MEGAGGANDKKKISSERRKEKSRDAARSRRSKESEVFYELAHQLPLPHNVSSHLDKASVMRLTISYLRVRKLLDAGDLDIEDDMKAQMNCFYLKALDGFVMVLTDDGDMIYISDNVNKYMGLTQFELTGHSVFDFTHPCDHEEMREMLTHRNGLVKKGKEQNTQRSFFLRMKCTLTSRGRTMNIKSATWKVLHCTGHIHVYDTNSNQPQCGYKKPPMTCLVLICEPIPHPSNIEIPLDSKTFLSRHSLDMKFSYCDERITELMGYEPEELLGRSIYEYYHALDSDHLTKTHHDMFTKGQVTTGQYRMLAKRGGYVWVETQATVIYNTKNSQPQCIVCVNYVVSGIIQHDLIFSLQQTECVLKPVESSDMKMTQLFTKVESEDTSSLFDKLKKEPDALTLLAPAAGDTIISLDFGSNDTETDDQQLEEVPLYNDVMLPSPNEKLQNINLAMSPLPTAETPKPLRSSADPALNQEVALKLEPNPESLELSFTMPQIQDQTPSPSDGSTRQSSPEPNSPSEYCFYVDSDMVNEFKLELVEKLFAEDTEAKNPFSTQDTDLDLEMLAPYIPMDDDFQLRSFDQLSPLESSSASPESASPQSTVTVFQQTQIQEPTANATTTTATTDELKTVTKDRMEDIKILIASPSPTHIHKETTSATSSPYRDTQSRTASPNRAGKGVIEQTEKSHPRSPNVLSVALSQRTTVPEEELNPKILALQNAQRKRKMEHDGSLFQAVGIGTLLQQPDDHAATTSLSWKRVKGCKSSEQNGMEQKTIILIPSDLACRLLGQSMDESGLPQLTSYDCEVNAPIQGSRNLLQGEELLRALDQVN

Take `CCOc1nc(F)cc2nc(S(=O)(=O)Nc3c(Cl)cccc3Cl)nn12`: the call (in experiment [1]; in experiment [2]; in the experiment with CYP3A5 (gene 1577); in [4]; in experiment [5]; in [7]) was inactive. For the same molecule, the result in experiment [8], in experiment [9], in experiment [10], in [11], in [12] and in experiment [13] was inactive. The call (in the experiment with HGF (gene 3082); in experiment [15]) was inactive. For the same molecule, the concentration at half-maximal activity (AC50) in experiment [3] is 9.92 µM (active); in [6], 36.7 µM (active); in experiment [14], 14.4 µM (active); in [16], 50 µM (active); in [17] it was 29.8 µM (active).

As for `CCN(CC)C(=O)C(C)Oc1cccc2ccccc12` (stereo not given), the molecule was called inactive (in [1]; in experiment [2]; in the experiment with CYP3A5 (gene 1577); in [7]; in [9]; in [10]). The molecule was classed as inactive (in [11]; in experiment [18]; in [12]; with HGF (gene 3082); in experiment [15]; in experiment [16]). The molecule was called inactive in experiment [17]. The AC50 in experiment [3] is 80.2 µM (active); in [4], 70.4 µM (active); in experiment [5], 78.3 µM (active); in [6], 35.5 µM (active); in experiment [13], 76.9 µM (active); in experiment [14] it was 66.3 µM (active).

With `CCN(CC)c1nc(C)cc(OP(=S)(OC)OC)n1`, the result (in [1]; in experiment [2]; in the experiment with CYP3A5 (gene 1577); in experiment [5]; in [6]; in [7]) was inactive. The call in experiment [8], in experiment [9], in [10], in experiment [11], in [12] and in experiment [13] was inactive. The molecule was classed as inactive (with HGF (gene 3082); in [14]; in [15]; in experiment [16]; in experiment [17]). Further, the AC50 in experiment [3] is 8.23 µM (active); in experiment [4], 50 µM (active).

On to `N#CN=C1SCCN1Cc1ccc(Cl)nc1`, for which the molecule was classed as inactive (in experiment [1]; in experiment [2]; in experiment [3]; in the experiment with CYP3A5 (gene 1577); in experiment [4]; in [5]). Further, the call in [6], in experiment [7], in [8], in [9], in experiment [10] and in [11] was inactive. In addition, the molecule was classed as inactive (in experiment [12]; in [13]; with HGF (gene 3082); in [14]; in experiment [15]; in experiment [16]). Also, the outcome in experiment [17] was inactive.

As for `COC(=O)c1c(C(F)F)nc(C(F)(F)F)c(C2=NCCS2)c1CC(C)C`, the result (in [1]; in experiment [2]; in the experiment with CYP3A5 (gene 1577); in experiment [4]; in experiment [5]; in [6]) was inactive. Also, the call in experiment [7], in experiment [8], in experiment [9], in experiment [10], in experiment [11] and in experiment [12] was inactive. Also, the outcome (in experiment [13]; in the experiment with HGF (gene 3082); in [14]; in experiment [15]; in [16]; in [17]) was inactive. The concentration at half-maximal activity (AC50) in experiment [3] was 50 µM (active).
